# Source: PubChem BioAssay (NCATS)
# Records with an inconclusive call do not appear. A call without a number means that no potency is given here. Calls of active or inactive are those of the source. Unless noted, the call rests on the fitted dose curve; in most records, active means well fitted curve in the direction sought with a large enough effect; inconclusive means small, poorly fitted or top-dose-only effect, or another doubt; inactive means no such curve, though single readings can be large; an effect the other way counts as inactive or inconclusive.
# How the values were obtained:
# [1] = High Content Imaging Cell-Based qHTS for Inhibitors of the mTORC1 Signaling Pathway in MEF Cells (AID 2667); settings: series mostly up to 38.3 µM;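 further: Tsc2-/- p53-/- MEFs stably re-expressing wild-type Tsc2 exposed 24 h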
# In short: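 WT MEFs (Tsc2-/-, p53-/- re-expressing Tsc2), in DMEM + 10% FBS, were treated with compound for 24 h at 37 C. Cells were then fixed and stained for phospho-rpS6 Ser235/236 with propidium iodide as cell count. Values are % positive cells, with thresholds set against rapamycin-treated cells.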
# [2] = Cytometry Cell-Based qHTS for Inhibitors of the mTORC1 Signaling Pathway in MEF cells (AID 2668); settings: mTORC1 pathway readout; series mostly up to 38.3 µM;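 further: Tsc2-/- p53-/- mouse embryonic fibroblasts stably re-expressing wild-type Tsc2; percent cells positive for phospho-rpS6 Ser235/236 relative to propidium iodide stain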
# In short: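 Pathway inhibition in WT Tsc2-rescued Tsc2-/-, p53-/- MEFs is measured as the Alexa-488 phospho-rpS6 to propidium iodide intensity ratio after 24 hrs of compound at 37 degree Celsius. PI-stained cell number gives viability.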
# [3] = Validation screen for small molecules that induce DNA re-replication in MCF 10A normal breast cells (AID 463097); settings: MCF 10A cells, DNA re-replication phenotype imaging; series mostly up to 46.1 µM; further: nearly all actives have a fitted effect of over 60% in size; further: potency means the concentration at half of the fitted maximal effect
# In short: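 DNA re-replication was detected as a rise in nuclei with elevated Hoechst fluorescence after a 48 hr compound exposure of MCF 10A cells at 37 C.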
# [4] = biological target: Ubiquitin carboxyl-terminal hydrolase 2 (Homo sapiens) (UniProt O75604); assay: qHTS Validation Assay for Inhibitors of Ubiquitin-specific Protease USP2a Using CHOP2 as the Reporter (AID 463106); settings: USP2a cleavage of CHOP2 reporter, enzymatic; series mostly up to 38.3 µM; further: potency means the concentration at half of the fitted maximal effect
# In short: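 USP2 core (10 nM final) was preincubated with compound 30 min at RT in pH 8.0 Tris/CaCl2/beta-ME/CHAPS buffer. Ub-CHOP2 and reporter substrate (25 nM final each) were then added, with fluorescence (Ex 485/Em 531) read after 60 min. Data were normalized to NEM full inhibition and fitted to concentration-response curves.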
# [5] = biological target: DNA polymerase III PolC-type (Bacillus subtilis (strain 168)) (UniProt P13267); assay: qHTS Validation Assay for the Inhibitors of DNA Replication in Gram-Positive Bacteria (AID 485295); settings: Gram-positive bacterial DNA replication assay; series mostly up to 57.1 µM; further: potency means the concentration at half of the fitted maximal effect
# In short: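 Primed replication of single-stranded M13Gori by a four-protein B. subtilis holoenzyme is measured at room temperature. Double-stranded product is quantified by PicoGreen fluorescence after an EDTA stop; inhibition is scaled between DMSO and EDTA controls.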
# [6] = biological target: Tumor susceptibility gene 101 protein (Homo sapiens) (UniProt Q99816); assay: qHTS Validation Assay for Iinhibitors of HIV-1 Budding by Blocking the Interaction of PTAP/TSG101 (AID 485342; calls by dose curve); settings: TSG101-PTAP binding, fluorescence polarization, 4-point titration; series mostly up to 115 µM
# In short: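 Fluorescence anisotropy measured PTAP-Tsg101 interaction. Final concentrations were 10 uM protein domain and 50 nM labeled peptide, equilibrated 20 min at room temperature.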
# [7] = qHTS Validation Assay to Find Inhibitors of Chronic Active B-Cell Receptor Signaling (AID 485345; active means well fitted curve in the direction sought with a large enough effect in the main read-out, with a control signal flat, not every such curve was filed as active); settings: ABC-DLBCL cells, chronic BCR signaling reporter, CBG luciferase; series mostly up to 46.1 µM
# In short: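 TMD8 ABC-DLBCL cells stably carrying doxycycline-inducible IkappaBalpha–green luciferase fusion plus unfused red luciferase; compounds 46 uM to 3 nM, 4 h at 37C with doxycycline. Corrected green/red luminescence ratio normalized to 10 uM MG-132 and basal cell wells; curves fitted.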
# [8] = biological target: Beta-2 adrenergic receptor (Homo sapiens) (UniProt P07550); assay: qHTS validation assay of beta-arrestin-biased ligands of beta2-adrenergic receptor (AID 485366); settings: cell-based beta-arrestin recruitment to ADRB2, qHTS; series mostly up to 46.1 µM
# In short: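 Values derive from curve-fitted %Activity of a luminescent beta-arrestin recruitment reporter; compounds tested up to 46 microM on Tango cells for 18 hr at 37 degrees C, 5% CO2.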
# [9] = Quantitative high throughput screen for delayed death inhibitors of the malarial parasite plastid, 96 hour incubation (AID 488745); settings: Plasmodium falciparum growth; series mostly up to 28.7 µM; further: nearly all actives have a fitted effect of over 70% in size; further: potency means the concentration at half of the fitted maximal effect
# In short: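 Growth of reporter-bearing P. falciparum in red cells is measured after 96 h with compound, covering two erythrocytic cycles. Luminescence from the integrated luciferase serves as the growth signal.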
# [10] = Quantitative high throughput screen for delayed death inhibitors of the malarial parasite plastid, 48 hour incubation (AID 488752); settings: Plasmodium falciparum growth; series mostly up to 28.7 µM; further: nearly all actives have a fitted effect of over 65% in size; further: potency means the concentration at half of the fitted maximal effect
# In short: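 One parasite generation (48 h, 37 C, 5% CO2) of luciferase-reporter P. falciparum in erythrocytes is run with test compound; decreased luminescence indicates inhibited growth.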
# [11] = biological target: Thioredoxin reductase 1, cytoplasmic (Rattus norvegicus) (UniProt O89049); assay: qHTS Assay for Substrates of Mammalian Selenoprotein Thioredoxin Reductase 1 (TrxR1) (AID 488772); settings: purified TrxR1, NADPH consumption substrate assay; series mostly up to 57.1 µM;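 further: NADPH fluorescence in the first read after selenite addition and not the 8 min delta; a drop in NADPH fluorescence below the no-compound background marks a TrxR1 substrate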
# In short: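 Quantitative HTS in Tris-HCl buffer at pH 7.5 with EDTA and Tween-20, using rat TrxR1, 400 uM NADPH and 400 uM selenite (final). A fall in initial NADPH fluorescence relative to background marked substrate behaviour.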
# [12] = biological target: Thioredoxin reductase 1, cytoplasmic (Rattus norvegicus) (UniProt O89049); assay: qHTS Assay for Inhibitors of Mammalian Selenoprotein Thioredoxin Reductase 1 (TrxR1) (AID 488773); settings: purified TrxR1 enzyme activity; Potency: inhibition; series mostly up to 57.1 µM;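 further: drop in NADPH fluorescence over an 8 min run after selenite addition; nearly all actives have a fitted effect of over 40% in size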
# In short: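 Steps: enzyme (90 nM) plus NADPH (400 uM final), 5 min at ~22 deg C; compound added, 15 min; selenite (400 uM final) added; fluorescence followed for 8 min. Concentration-response curves derived from the normalized delta values.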
# [13] = biological target: Flap endonuclease 1 (Homo sapiens) (UniProt P39748); assay: qHTS Validation Assay for the Inhibitors of Human Flap endonuclease 1 (FEN1) (AID 488816); settings: FEN1 nuclease activity, fluorogenic DNA substrate; series mostly up to 57.1 µM; further: potency means the concentration at half of the fitted maximal effect
# In short: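 Human FEN1 (10 nM) preincubated 15 min at room temperature with compounds, then flap DNA substrate added at 50 nM final. Fluorescence read at 0 and 15 min; concentration-response fitted with four-parameter Hill equation.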
# [14] = biological target: M-phase phosphoprotein 8 (Homo sapiens) (UniProt Q99549); assay: qHTS Validation Assay for Inhibitors for MPP8 Chromodomain Interactions with Methylated Histone Tails (AID 488949); settings: AlphaScreen MPP8 binding to H3K9me3 peptide; series mostly up to 57.1 µM; further: nearly all actives have a fitted effect of over 55% in size; further: potency means the concentration at half of the fitted maximal effect
# In short: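 Disruption of the preformed MPP8–trimethyl-H3K9 peptide complex (both 50 nM, 30 min, RT) is measured after 30 min compound exposure, using AlphaScreen proximity beads; aurintricarboxylic acid titration serves as plate control.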
# [15] = biological target: Chromobox protein homolog 1 (Homo sapiens) (UniProt P83916); assay: qHTS Validation Assay for Inhibitors of HP1-beta Chromodomain Interactions with Methylated Histone Tails (AID 488953); settings: HP1-beta chromodomain / methylated histone peptide binding assay; series mostly up to 114 µM; further: nearly all actives have a fitted effect of over 50% in size; further: potency means the concentration at half of the fitted maximal effect
# In short: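 Measured as loss of AlphaScreen luminescence from streptavidin donor and nickel acceptor beads (10 ug/mL final) bridging HP1-beta and biotin-H3(1-18)K9me3, each 50 nM. Compounds met the preassembled complex for 30 min at RT.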
# [16] = biological target: Methanococcus maripaludis chaperonin (MmCpn) (UniProt Q6LX38); assay: High-Throughput Screening for Modulators of Cytosolic Chaperonin Activity: MmCpn Primary Screen (AID 488978); settings: Purified MmCpn ATPase activity, ADP HTRF detection, 10 min; series mostly up to 76.9 µM;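 further: 50 nM MmCpn enzyme hydrolysing 30 µM ATP at 37 °C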
# In short: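 Measures ATPase turnover of the M. maripaludis chaperonin (50 nM final) against 30 uM ATP over 10 min at 37C, with compound added 5 min beforehand at room temperature. ADP is quantified by HTRF immunodetection.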
# [17] = biological target: Transient receptor potential cation channel subfamily V member 1 (Homo sapiens) (UniProt Q8NER1); assay: HTS Assay for Compounds that Act as Enhancers of the Vanilloid Receptor 1 (AID 488979); settings: TRPV1-expressing cells, enhancer of channel activity, stimulated with capsaicin at EC20; series mostly up to 41.7 µM
# In short: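 TRPV1 cells loaded with Fluo-8 calcium dye; compound added and Ca2+ signal (ex 480/em 520 nm) followed 3 min, then capsaicin at EC20 added and read 2 more min to detect enhancement.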
# [18] = biological target: Thyrotropin receptor (Homo sapiens) (UniProt P16473); assay: qHTS Assay for Antagonists of the Thyroid Stimulating Hormone Receptor (AID 488980); settings: TSHR-expressing cells, cAMP antagonist read-out; series mostly up to 57.5 µM
# In short: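 Cells expressing human TSHR (HEK293) are dispensed in HBSS/HEPES containing 70 uM RO 20-1724, compound is added, then TSH at EC80 (4 nM final). Antibody in lysis buffer follows, 30 minutes at room temperature before HTRF detection.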
# [19] = biological target: D(1A) dopamine receptor (Homo sapiens) (UniProt P21728); assay: HTS Assay for Allosteric Agonists of the Human D1 Dopamine Receptor: Primary Screen for Agonists (AID 488981); settings: Inducible HEK293 T-REx D1 cells, calcium-flux fluorescence, 180 s kinetic; series mostly up to 41.8 µM
# In short: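 Tetracycline-induced HEK293 Trex D1 cells with forced coupling to calcium, loaded with no-wash calcium dye; kinetic fluorescence read 180 s after compound addition for agonism, then a further 180 s after an EC20 dopamine challenge for potentiation.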
# [20] = biological target: ATP-dependent 6-phosphofructokinase (Trypanosoma brucei brucei) (UniProt O15648); assay: qHTS Validation Assay to Find Inhibitors of T. brucei phosphofructokinase (AID 485368); further: potency means the concentration at half of the fitted maximal effect; settings: T. brucei PFK enzyme assay, qHTS 7-point titration; series mostly up to 57.5 µM
# In short: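 Enzyme reaction in triethanolamine buffer pH 8.0 with 5 mM MgCl2, 0.01% Tween20 and 0.1% BSA; PFK 1.25 nM, F6P 0.5 mM, ATP 0.1 mM, 45 min RT. ADP quantified by ADP-Glo.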
# Chain of D(1A) dopamine receptor (Homo sapiens) (P21728 whole entry, looked up): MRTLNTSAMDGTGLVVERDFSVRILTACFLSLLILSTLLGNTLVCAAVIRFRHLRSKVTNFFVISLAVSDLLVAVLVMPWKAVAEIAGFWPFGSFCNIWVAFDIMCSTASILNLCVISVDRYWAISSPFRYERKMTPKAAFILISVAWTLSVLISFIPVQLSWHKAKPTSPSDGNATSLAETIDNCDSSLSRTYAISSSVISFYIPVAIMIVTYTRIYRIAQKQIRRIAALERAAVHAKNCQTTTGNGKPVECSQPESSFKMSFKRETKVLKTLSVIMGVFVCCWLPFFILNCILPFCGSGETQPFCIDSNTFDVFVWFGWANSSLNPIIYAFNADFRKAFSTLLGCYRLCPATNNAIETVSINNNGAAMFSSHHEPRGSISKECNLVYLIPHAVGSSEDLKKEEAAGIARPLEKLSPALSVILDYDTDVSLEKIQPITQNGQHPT
# Chain of Thyrotropin receptor (Homo sapiens) (P16473 whole entry, looked up): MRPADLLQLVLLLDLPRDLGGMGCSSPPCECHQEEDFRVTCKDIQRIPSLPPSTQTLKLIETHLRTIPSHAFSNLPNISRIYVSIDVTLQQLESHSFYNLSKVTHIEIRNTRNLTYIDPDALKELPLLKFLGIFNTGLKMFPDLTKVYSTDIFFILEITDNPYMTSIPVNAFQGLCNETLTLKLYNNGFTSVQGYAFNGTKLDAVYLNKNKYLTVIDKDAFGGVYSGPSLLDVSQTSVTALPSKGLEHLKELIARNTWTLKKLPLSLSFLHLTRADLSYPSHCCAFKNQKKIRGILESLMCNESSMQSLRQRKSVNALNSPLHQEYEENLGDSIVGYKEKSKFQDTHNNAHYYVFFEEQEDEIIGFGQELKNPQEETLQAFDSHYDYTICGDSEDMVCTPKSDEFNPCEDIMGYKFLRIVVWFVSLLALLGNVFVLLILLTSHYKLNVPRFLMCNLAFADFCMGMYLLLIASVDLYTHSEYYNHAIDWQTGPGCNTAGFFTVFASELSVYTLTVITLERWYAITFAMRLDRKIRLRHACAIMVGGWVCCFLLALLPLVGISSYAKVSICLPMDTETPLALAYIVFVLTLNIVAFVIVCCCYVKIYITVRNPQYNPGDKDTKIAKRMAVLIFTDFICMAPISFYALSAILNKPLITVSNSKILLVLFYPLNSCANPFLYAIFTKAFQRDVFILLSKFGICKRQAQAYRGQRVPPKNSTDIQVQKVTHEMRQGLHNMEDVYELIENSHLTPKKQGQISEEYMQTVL
# Chain of Thioredoxin reductase 1, cytoplasmic (Rattus norvegicus) (O89049 whole entry, looked up): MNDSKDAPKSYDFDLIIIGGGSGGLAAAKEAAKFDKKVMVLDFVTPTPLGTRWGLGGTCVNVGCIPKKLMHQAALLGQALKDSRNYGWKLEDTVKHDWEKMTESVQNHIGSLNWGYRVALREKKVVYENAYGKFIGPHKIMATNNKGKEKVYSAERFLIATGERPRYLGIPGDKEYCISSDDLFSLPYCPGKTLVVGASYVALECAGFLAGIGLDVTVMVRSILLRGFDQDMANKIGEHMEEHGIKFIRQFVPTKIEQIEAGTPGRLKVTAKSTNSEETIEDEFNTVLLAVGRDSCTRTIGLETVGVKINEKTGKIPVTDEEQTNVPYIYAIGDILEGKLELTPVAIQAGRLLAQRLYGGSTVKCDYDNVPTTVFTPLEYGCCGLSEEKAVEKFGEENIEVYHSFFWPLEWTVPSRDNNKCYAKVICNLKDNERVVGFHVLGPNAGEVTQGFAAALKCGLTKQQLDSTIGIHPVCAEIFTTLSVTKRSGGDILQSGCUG
# Chain of M-phase phosphoprotein 8 (Homo sapiens) (Q99549 whole entry, looked up): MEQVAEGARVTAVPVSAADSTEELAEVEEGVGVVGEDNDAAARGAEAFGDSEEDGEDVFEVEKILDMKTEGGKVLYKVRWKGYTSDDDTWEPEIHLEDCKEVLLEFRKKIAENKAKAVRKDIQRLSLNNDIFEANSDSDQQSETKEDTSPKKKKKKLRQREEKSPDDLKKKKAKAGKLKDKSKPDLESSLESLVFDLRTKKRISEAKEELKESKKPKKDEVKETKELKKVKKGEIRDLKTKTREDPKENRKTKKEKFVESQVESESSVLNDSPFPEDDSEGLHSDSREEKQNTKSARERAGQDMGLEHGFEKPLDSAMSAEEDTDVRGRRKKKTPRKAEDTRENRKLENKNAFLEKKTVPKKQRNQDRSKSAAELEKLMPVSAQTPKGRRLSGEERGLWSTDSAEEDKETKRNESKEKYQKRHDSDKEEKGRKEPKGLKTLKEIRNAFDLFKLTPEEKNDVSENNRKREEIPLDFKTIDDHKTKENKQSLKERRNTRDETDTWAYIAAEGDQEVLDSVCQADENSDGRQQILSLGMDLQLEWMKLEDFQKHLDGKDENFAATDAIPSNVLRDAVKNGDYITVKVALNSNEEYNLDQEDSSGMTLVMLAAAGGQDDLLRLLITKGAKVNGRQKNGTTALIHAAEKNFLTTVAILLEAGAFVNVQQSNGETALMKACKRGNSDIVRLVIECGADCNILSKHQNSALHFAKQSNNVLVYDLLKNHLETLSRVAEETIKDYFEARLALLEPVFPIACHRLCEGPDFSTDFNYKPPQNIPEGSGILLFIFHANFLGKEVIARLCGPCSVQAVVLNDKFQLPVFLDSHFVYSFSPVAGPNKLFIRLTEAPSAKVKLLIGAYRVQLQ
# Chain of Beta-2 adrenergic receptor (Homo sapiens) (P07550 whole entry, looked up): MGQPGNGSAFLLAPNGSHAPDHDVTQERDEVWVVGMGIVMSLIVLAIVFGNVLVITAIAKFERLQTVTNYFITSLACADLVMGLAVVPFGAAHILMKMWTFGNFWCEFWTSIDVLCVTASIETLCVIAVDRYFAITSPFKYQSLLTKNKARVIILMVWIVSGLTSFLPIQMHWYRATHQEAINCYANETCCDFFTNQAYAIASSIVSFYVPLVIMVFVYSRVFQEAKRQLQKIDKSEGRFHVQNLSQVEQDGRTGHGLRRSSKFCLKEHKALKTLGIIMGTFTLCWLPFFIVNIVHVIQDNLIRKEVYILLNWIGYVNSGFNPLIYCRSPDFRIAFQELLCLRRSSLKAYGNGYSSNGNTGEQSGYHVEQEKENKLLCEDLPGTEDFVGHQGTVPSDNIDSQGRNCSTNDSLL
# Chain of Methanococcus maripaludis chaperonin (MmCpn) (Q6LX38 1-543): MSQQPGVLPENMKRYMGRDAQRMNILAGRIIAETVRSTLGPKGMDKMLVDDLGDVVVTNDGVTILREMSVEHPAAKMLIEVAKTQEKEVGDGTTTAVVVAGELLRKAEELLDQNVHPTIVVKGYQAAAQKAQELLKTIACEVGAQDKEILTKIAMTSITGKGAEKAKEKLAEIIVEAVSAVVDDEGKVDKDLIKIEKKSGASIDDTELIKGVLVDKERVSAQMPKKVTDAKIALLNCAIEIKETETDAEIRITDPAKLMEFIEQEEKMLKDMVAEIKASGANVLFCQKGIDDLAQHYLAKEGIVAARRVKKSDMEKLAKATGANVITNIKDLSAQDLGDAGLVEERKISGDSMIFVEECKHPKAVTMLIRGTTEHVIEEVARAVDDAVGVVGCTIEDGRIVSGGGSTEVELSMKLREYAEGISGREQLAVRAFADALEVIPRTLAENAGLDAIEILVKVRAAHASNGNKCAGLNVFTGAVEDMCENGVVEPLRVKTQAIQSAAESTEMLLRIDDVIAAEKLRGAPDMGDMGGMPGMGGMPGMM
# Chain of Chromobox protein homolog 1 (Homo sapiens) (P83916 whole entry, looked up): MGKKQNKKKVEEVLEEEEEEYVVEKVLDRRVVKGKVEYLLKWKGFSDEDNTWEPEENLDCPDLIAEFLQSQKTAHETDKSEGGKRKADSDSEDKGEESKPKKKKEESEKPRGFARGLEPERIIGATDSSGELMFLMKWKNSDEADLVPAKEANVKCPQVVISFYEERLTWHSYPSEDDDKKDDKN
# Chain of Tumor susceptibility gene 101 protein (Homo sapiens) (Q99816 whole entry, looked up, the tested form may be a part): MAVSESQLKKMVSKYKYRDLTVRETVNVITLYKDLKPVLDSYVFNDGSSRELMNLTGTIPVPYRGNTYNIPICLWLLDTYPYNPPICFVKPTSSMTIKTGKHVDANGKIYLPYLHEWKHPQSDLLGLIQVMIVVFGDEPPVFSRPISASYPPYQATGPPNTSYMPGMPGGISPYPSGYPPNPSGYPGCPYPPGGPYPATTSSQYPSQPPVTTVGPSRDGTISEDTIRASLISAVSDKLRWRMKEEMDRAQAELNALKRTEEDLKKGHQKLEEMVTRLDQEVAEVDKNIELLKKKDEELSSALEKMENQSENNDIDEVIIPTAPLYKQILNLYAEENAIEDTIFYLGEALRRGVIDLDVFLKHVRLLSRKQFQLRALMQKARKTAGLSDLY
# Chain of ATP-dependent 6-phosphofructokinase (Trypanosoma brucei brucei) (O15648 whole entry, looked up): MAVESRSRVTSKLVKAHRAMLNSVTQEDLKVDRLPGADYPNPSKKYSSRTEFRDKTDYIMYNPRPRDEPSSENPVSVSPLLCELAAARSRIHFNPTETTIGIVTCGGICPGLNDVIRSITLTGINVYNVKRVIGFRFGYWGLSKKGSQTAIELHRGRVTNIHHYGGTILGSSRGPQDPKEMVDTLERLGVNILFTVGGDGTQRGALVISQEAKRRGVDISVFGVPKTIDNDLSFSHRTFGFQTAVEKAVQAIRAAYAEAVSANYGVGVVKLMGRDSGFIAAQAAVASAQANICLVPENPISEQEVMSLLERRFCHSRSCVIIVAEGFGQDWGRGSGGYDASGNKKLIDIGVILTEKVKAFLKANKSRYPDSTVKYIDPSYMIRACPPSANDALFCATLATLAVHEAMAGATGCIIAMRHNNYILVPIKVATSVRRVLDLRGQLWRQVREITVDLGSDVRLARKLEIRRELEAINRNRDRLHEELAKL
# Chain of Flap endonuclease 1 (Homo sapiens) (P39748 whole entry, looked up): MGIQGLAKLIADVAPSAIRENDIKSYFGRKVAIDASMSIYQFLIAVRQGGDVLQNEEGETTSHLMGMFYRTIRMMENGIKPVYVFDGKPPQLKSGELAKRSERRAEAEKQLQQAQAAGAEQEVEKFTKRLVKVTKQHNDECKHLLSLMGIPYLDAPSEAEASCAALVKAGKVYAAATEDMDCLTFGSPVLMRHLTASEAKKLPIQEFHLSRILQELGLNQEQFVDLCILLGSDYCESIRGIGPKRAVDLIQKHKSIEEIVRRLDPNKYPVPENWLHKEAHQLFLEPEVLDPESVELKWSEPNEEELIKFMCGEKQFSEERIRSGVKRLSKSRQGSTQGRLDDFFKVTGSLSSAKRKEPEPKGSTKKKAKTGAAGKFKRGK
SMILES,Potency [1],Potency [2],Potency [3],Potency [4],Potency [5],outcome [6],outcome [7],outcome [8],Potency [9],Potency [10],Potency [11],Potency [12],Potency [13],Potency [14],Potency [15],outcome [16],outcome [17],outcome [18],Potency [19],Potency [20]
C[N+](C)(CCCCCC[N+](C)(C)CCCN1C(=O)c2cccc3cccc(c23)C1=O)CCCN1C(=O)c2cccc3cccc(c23)C1=O,inactive,inactive,inactive,inactive,10.6 µM (active),inactive,inactive,inactive,0.928 µM (active),0.294 µM (active),inactive,inactive,2.99 µM (active),inactive,inactive,inactive,inactive,inactive,inactive,–
O=C(Nc1cccc(C(=O)Nc2ccc(S(=O)(=O)O)c3cc(S(=O)(=O)O)cc(S(=O)(=O)O)c23)c1)Nc1cccc(C(=O)Nc2ccc(S(=O)(=O)O)c3cc(S(=O)(=O)O)cc(S(=O)(=O)O)c23)c1,inactive,inactive,inactive,8.26 µM (active),11.9 µM (active),inactive,inactive,inactive,inactive,inactive,inactive,–,1.89 µM (active),–,20 µM (active),inactive,inactive,inactive,inactive,0.0379 µM (active)
Cc1ccc(C(=O)O[C@H](C(=O)O)[C@@H](OC(=O)c2ccc(C)cc2)C(=O)O)cc1 (tested in a mixture with another compound),inactive,inactive,inactive,inactive,inactive,inactive,inactive,inactive,inactive,inactive,inactive,inactive,–,inactive,inactive,inactive,inactive,–,–,inactive
N=C(N)SCCc1ccc(CCSC(=N)N)cc1,inactive,inactive,inactive,inactive,inactive,inactive,inactive,inactive,inactive,inactive,inactive,inactive,inactive,inactive,inactive,inactive,inactive,inactive,inactive,inactive
CC1(C)CCC=[N+]1[O-],inactive,inactive,inactive,inactive,inactive,inactive,inactive,inactive,inactive,inactive,inactive,inactive,inactive,inactive,inactive,inactive,inactive,inactive,–,–
O=C(O)[C@@H]1C[C@@H](C(=O)O)N1,inactive,inactive,inactive,inactive,inactive,inactive,inactive,inactive,inactive,inactive,inactive,inactive,inactive,inactive,inactive,inactive,inactive,–,inactive,–
CC(=O)SCC[N+](C)(C)C,inactive,inactive,inactive,inactive,inactive,inactive,inactive,inactive,inactive,inactive,inactive,inactive,–,inactive,inactive,inactive,inactive,inactive,inactive,inactive
O=c1[nH]c2cc(C(F)(F)F)ccc2n1-c1cc(C(F)(F)F)ccc1O,inactive,inactive,inactive,inactive,inactive,inactive,–,inactive,–,–,–,inactive,inactive,inactive,–,inactive,inactive,inactive,–,inactive
O=C(O)CC1CCCc2ccccc2C1O (centres undefined),inactive,inactive,inactive,inactive,inactive,inactive,inactive,inactive,inactive,inactive,–,inactive,inactive,–,–,inactive,inactive,inactive,inactive,inactive
CN=c1nc(-c2ccccc2)n(-c2ccccc2)s1,inactive,inactive,11.2 µM (active),inactive,26.7 µM (active),inactive,inactive,inactive,inactive,–,inactive,–,inactive,4.47 µM (active),12.6 µM (active),inactive,inactive,inactive,inactive,10.7 µM (active)
N[C@@H](CC(=O)O)C(=O)O,inactive,inactive,inactive,inactive,inactive,inactive,inactive,inactive,inactive,inactive,inactive,inactive,inactive,inactive,inactive,inactive,inactive,inactive,inactive,inactive
O=C1NC(O)=NC1(c1ccccc1)c1ccccc1,inactive,inactive,inactive,inactive,inactive,inactive,inactive,inactive,inactive,inactive,inactive,inactive,inactive,inactive,inactive,inactive,inactive,inactive,inactive,inactive
NC(N)=NC(=O)c1nc(Cl)c(N2CCCCCC2)nc1N,inactive,inactive,inactive,inactive,inactive,inactive,inactive,inactive,–,–,–,inactive,inactive,–,–,inactive,–,inactive,inactive,–
NO,inactive,inactive,inactive,inactive,inactive,inactive,inactive,inactive,–,inactive,inactive,inactive,inactive,inactive,–,inactive,inactive,inactive,–,–
O=C(O)CC[C@@H](C(=O)O)N1C(=O)c2ccccc2C1=O,inactive,inactive,inactive,inactive,inactive,inactive,inactive,inactive,inactive,inactive,inactive,inactive,inactive,inactive,–,inactive,inactive,inactive,–,–
